In the library only some 2.2% were active in any assay of this set; here they are far more common.
FUS suppressor: qHTS for Suppressors of FUS Proteinopathy: Primary screen using FUS-linked yeast assay. S. cerevisiae FUS-expressing, growth rescue, OD600, 24 h. Potency, µM (series often up to 76.6 µM), usual class: activators. 390,000 compounds, 0.24% hits. AID 1347120, 2019;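 further: plate controls were DMSO vehicle for no effect and reference control for full effect; nearly all actives have a fitted effect of over 55% in size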
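Toxicity suppression screen in FUS-yeast. Cells induced with 2% galactose, starting OD 0.005, treated 24hr at 30C with compounds at multiple final concentrations; growth by OD600.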
aSyn rescue: qHTS of alpha-syn Inhibitors; Yeast expressing alpha-synuclein, growth rescue, BacTiter-Glo, 24 h; Potency, µM (doses to about 46.1 µM), for the others: at the highest dose growth rescue (activation), hits mostly activators; 370,000 compounds, 0.14% hits; further: % of control where 0% means no effect; nearly all actives have a fitted effect of over 65% in size
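Screening used galactose-induced yeast with toxic alpha-synuclein levels, exposed to compound for 24 hr at 30 deg C. Cell growth, read with BacTiter-Glo luminescence, gave the measured signal.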
Abeta rescue: qHTS for compounds that reverse cellular toxicity of Amyloid beta (A-beta) peptide in yeast: Primary Screen | yeast expressing A-beta42, growth rescue, OD600, 48 h; response scale: 0% DMSO, 100% iron-clioquinol control | Potency, µM (series often up to 46.1 µM), hits mostly activators | 410,000 compounds, 0.063% hits | AID 1347071, 2019; further: nearly all actives have a fitted effect of over 55% in size
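Yeast growth medium received pinned compounds, then yeast cells expressing toxic A-beta were added; plates incubated at 30 C for 48 hr. Growth read as absorbance at 600 nm, normalized to DMSO and equimolar FeCl3 plus clioquinol controls.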
TDP43 rescue: qHTS of TDP-43 Inhibitors; TDP-43 expressing yeast growth rescue, BacTiter-Glo, 24 h; Potency, µM (top dose mostly 46.1 µM), inactives show at the highest dose growth rescue (activation), actives largely listed as activators; 410,000 compounds, 1.8% hits; further: % of control where 0% means no effect; nearly all actives have a fitted effect of over 50% in size
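Galactose-induced TDP-43 yeast, OD600=0.02, compound pinned; 24 hr, 30 deg C; BacTiter-Glo luminescence for growth. Inhibitors of TDP-43 toxicity read as activators.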
Mito fusion act: qHTS Assay for Small Molecule Inhibitors of Mitochondrial Division or Activators of Mitochondrial Fusion; S. cerevisiae fusion-defective mutant growth rescue, CellTiterGlo 48 h; Potency, µM (doses to about 46.1 µM), without a hit: at the highest dose growth rescue (activation), hits mostly activators; 320,000 compounds, 0.23% hits; AID 485298, 2010; further: % of control where 0% means no effect; nearly all actives have a fitted effect of over 45% in size
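Luminescent cell viability in 1536-well qHTS format served as the measure of rescued growth in ts fusion-mutant S. cerevisiae cultured on non-fermentable YPEG for 48 hours at 37C.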
Numbers without * were called inactive; i = inactive; ? = inconclusive; · = no result shown; [ ] = remark or other dose. The call rests on the fitted dose curve; in most records, active means well fitted curve in the direction sought with a large enough effect; inconclusive means small, poorly fitted or top-dose-only effect, or another doubt; inactive means no such curve, though single readings can be large; an effect the other way counts as inactive or inconclusive. Potency means the concentration at half of the fitted maximal effect.

SMILES	FUS suppressor	aSyn rescue	Abeta rescue	TDP43 rescue	Mito fusion act
CCOc1ccc(N2CC(c3nc4ccccc4n3CCOc3ccc(CC)cc3)CC2=O)cc1 (stereo not drawn)	i	·	i	4%	·
O=C(O)c1ccc(N/N=C2/CCSc3ccc(F)cc32)cc1	i	3%	i	10µM*	1%
O=C(CCOc1ccccc1)N(Cc1cccnc1)c1nc2c(F)cccc2s1	i	·	i	5%	·
Cc1ccc(NC(=S)c2ccncc2)cc1	i	2%	·	19%	-18%
CCc1cc2c(cc3c(=O)n(CC(=O)NC(C)c4ccccc4)ncn32)s1 (stereo not drawn)	i	·	i	12%	·
CCCS(=O)(=O)c1ncc(Cl)c(C(=O)Nc2sc3c(c2C(=O)NCC)CCCC3)n1	·	-1%	·	·	·
CC(=O)/C=C\c1ccc(OC(=O)c2cccnc2)cc1	i	9%	i	20µM*	0%
CC(=O)NC(C)(c1ccccc1)c1nc(-c2ccc(F)c(Cl)c2)cs1 (stereo not drawn)	i	6%	i	11µM*	·
CNC(=O)c1cc2c(ccc3ccccc32)o1	i	11µM*	i	?	9%
NC(=O)C1(N2CCCCC2)CCN(S(=O)(=O)c2cc(Cl)sc2Cl)CC1	i	-1%	i	-4%	28µM*
Cc1noc2ncnc(N3CCN(c4ccccc4F)CC3)c12	i	?	i	22µM*	·
Cc1ccccc1NC(=O)[C@@H]1CCCN1S(=O)(=O)c1cccc2cccnc12	i	·	·	·	·
O=C(CSc1nnc(-c2ccc(F)cc2)o1)N1CCCc2ccccc21	i	·	i	20µM*	·
O=C(Nc1nnc(-c2ccc3c(c2)CCCC3)o1)c1c(F)cccc1F	i	-3%	i	24%	0%
CCOc1ccc(CNCc2c(C(=O)O)n(Cc3ccccc3C)c3cc(OC)ccc23)cc1OC	i	10%	i	19%	·
S=C(NCCCCc1ccccc1)NCc1ccccc1	i	0%	16µM*	15%	-6%
O=C(CSc1nc(Nc2ccccc2)c2ccccc2n1)c1ccc(Cl)cc1	i	·	i	19%	·
O=c1c2ccc([N+](=O)[O-])cc2ncn1CCOc1cccc(Br)c1	i	5%	i	5%	4%
Fc1ccccc1Cn1cc(C(=S)N2CCOCC2)c2ccccc21	i	20µM*	?	?	-1%
O=S(=O)(c1ccc(F)cc1)N1CCN(c2nc(-c3ccccc3)nc3ccccc23)CC1	·	1%	·	·	·
CCC(=O)N1CCc2cc(CNS(=O)(=O)c3ccc(C(C)C)cc3)ccc21	i	·	i	20µM*	·
CC1CN(C(=O)c2cccc(COc3ccccc3Cl)c2)CC(C)O1 (stereo not drawn)	i	1%	i	-21%[0.397 µM]	-4%
COc1cccc(-n2ccnc2SCC(=O)Nc2cccc(C)c2C)c1	i	2%	i	16µM*	·
Cc1cccc(NC(=S)NCc2ccco2)n1	i	1%	13µM*	?	4%
Cc1ccccc1C(=O)Oc1ccc(Cl)cc1C(=S)N1CCOCC1	i	-9%	i	13µM*	-3%
Cn1c(NCCN2CCCC2)nc2cc(-c3ccccc3)sc2c1=O	i	1%	i	7%	·
CCN1C(C(=O)c2ccccc2)=C(OC(=O)C(C)C)c2ccccc2S1(=O)=O	i	·	i	18µM*	·
Nc1ccc2oc(CCc3ccccc3)nc2c1	i	-1%	i	18µM*	12%
